According to ChEMBL document CHEMBL3988442, “University of Dundee, Small-Polar-MMV Screening Library” (2021):
For some assays here: Results with a measured potency or affinity are listed apart.

What was measured:
Set-up in all cases: scale not given: direction of the effect not stated beside the values
[1] = molecular target: Protein translocase subunit SecA (Escherichia coli (strain K12)) (UniProt P10408); test: Assay to Identify E. coli SecA ATPase Inhibitors; assay type: functional; settings: 30 µM
[2] = molecular target: T1, Ubiquitin-activating enzyme e1, putative (Leishmania donovani (strain BPK282A1)) (UniProt E9BSI1); test: Leishmania donovani Ubiquitin Activating Enzyme (LdE1); assay type: functional; settings: 30 µM
T1 sequence (whole entry): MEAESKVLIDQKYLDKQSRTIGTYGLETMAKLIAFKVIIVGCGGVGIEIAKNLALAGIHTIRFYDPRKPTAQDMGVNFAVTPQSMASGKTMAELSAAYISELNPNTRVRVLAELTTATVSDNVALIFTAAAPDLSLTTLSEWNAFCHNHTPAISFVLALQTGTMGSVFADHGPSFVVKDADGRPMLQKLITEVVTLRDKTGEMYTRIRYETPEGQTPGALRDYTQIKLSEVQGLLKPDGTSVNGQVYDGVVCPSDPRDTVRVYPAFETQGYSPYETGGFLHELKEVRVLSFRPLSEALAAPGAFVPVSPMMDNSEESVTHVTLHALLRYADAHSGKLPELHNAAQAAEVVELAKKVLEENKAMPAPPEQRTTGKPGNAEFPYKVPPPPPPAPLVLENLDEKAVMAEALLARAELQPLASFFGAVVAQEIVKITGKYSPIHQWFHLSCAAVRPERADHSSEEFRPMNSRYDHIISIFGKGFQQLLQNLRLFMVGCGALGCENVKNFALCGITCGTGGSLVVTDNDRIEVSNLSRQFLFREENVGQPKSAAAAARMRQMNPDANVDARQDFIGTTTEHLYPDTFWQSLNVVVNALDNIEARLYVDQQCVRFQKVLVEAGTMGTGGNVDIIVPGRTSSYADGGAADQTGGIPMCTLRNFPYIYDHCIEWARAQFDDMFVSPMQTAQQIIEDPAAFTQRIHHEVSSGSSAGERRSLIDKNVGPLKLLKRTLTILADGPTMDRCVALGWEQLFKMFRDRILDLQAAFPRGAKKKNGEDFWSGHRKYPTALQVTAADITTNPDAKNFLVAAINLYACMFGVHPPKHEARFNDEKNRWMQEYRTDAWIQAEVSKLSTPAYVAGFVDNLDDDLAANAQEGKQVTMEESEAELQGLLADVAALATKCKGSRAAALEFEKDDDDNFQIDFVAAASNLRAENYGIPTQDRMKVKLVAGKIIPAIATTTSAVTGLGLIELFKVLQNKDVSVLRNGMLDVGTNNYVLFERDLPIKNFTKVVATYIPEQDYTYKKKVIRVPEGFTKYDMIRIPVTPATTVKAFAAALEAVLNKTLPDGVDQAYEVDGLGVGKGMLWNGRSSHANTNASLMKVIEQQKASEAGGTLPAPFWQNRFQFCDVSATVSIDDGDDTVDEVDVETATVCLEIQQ

[3] = molecular target: AMP-activated protein kinase, AMPK (Homo sapiens) (UniProt P54646+O43741+P54619+Q9UGJ0+Q9Y478+Q13131+Q9UGI9); test: AMP-dependent Kinase enzyme assay. An in vitro enzyme assay that detects ADP turnover that is directly proportional to AMPK activity. This uses naive AMPK that is activated during the assay with MK-8722; assay type: functional; settings: 30 µM
[4] = molecular target: Sialic acid-binding Ig-like lectin 9 (Homo sapiens) (UniProt Q9Y336); test: Hs-Siglec9 ALPHAscreen SOP 20170721; settings: 10 µM
Trypanosoma cruzi = test: Trypanosoma cruzi phosphomannomutase and mannose-1-phosphate guanylyltransferase assay; assay type: functional; settings: 10 µM
[5] = molecular target: T2, Arginase-2, mitochondrial (Homo sapiens) (UniProt P78540); test: in vitro enzyme assay to detect the production of urea directly proportional to the activity of Arginase II; assay type: functional; settings: 33.3 µM; further: in the data most compounds retested in dose-response had high values
T2 sequence (whole entry): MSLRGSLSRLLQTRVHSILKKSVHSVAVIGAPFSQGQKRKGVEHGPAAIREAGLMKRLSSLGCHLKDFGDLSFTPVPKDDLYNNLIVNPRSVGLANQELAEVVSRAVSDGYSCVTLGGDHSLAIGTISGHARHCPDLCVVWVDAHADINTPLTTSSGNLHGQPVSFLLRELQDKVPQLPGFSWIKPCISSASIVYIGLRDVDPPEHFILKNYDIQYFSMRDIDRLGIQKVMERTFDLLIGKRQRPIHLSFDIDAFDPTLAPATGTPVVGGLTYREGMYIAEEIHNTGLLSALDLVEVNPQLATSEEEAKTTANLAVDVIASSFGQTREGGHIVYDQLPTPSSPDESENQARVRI

[6] = molecular target: T3, Proteasome subunit beta (Trypanosoma cruzi) (UniProt O96673); test: Trypanosoma cruzi proteasome chymotrypsin-like activity (TcProtChymo) assay.; further: in the data most compounds retested in dose-response had high values; assay type: functional; settings: 9.37 µM
T3 sequence (whole entry): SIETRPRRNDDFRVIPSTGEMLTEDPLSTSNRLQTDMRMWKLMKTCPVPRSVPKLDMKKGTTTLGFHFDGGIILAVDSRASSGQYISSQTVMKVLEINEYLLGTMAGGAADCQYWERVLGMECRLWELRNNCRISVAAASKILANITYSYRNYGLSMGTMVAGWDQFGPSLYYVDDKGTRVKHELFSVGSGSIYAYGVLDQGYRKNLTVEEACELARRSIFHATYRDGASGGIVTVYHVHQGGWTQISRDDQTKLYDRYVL

Homo sapiens = species on record: Homo sapiens; test: To identify inhibition of the IFN signalling (Jak-Stat) pathway via expression of an eGFP reporter gene under the control of an IFN-stimulated response element (ISRE) containing MxA promoter.; assay type: functional; settings: 30 µM
[7] = molecular target: T4, Tyrosyl-tRNA synthetase, putative (Trypanosoma cruzi (strain CL Brener)) (UniProt Q4DSP6); test: Trypanosoma cruzi tyrosyl tRNA synthetase (TcYRS) _High Tyrosine SOP; assay type: functional; settings: 30 µM; further: in the data most compounds retested in dose-response had high values
T4 sequence (whole entry): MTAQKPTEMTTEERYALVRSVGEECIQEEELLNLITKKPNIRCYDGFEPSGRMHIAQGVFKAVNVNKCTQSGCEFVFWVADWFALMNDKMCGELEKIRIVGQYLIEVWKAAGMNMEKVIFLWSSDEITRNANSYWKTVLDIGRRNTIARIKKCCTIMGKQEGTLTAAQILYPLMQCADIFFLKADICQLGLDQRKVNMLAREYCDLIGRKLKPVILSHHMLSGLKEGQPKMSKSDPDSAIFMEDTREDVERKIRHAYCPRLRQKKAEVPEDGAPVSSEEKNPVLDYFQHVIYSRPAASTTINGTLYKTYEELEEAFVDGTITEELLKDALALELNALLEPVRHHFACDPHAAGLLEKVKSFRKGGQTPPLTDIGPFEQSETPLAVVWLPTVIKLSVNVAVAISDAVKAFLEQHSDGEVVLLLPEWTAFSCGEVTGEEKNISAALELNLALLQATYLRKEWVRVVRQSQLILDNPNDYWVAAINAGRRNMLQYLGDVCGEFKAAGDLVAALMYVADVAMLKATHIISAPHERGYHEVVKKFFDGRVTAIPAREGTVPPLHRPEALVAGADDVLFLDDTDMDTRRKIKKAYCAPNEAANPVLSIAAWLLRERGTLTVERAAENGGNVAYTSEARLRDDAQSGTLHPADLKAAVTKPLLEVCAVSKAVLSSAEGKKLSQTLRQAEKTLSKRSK

[8] = molecular target: T4, Tyrosyl-tRNA synthetase, putative (Trypanosoma cruzi (strain CL Brener)); test: Trypanosoma cruzi tyrosyl tRNA synthetase (TcYRS) SOP; assay type: functional; settings: 30 µM
[9] = molecular target: Chromo domain-containing protein 1 (Saccharomyces cerevisiae (strain ATCC 204508 / S288c) (Baker's yeast)) (UniProt P32657); test: ScCHD-1 Enzyme Inhibition Assay; assay type: functional; settings: 30 µM; further: in the data most compounds retested in dose-response had high values
Sequence of Chromo domain-containing protein 1 (Saccharomyces cerevisiae (strain ATCC 204508 / S288c) (Baker's yeast)) (P32657 whole entry, the tested form may be a part): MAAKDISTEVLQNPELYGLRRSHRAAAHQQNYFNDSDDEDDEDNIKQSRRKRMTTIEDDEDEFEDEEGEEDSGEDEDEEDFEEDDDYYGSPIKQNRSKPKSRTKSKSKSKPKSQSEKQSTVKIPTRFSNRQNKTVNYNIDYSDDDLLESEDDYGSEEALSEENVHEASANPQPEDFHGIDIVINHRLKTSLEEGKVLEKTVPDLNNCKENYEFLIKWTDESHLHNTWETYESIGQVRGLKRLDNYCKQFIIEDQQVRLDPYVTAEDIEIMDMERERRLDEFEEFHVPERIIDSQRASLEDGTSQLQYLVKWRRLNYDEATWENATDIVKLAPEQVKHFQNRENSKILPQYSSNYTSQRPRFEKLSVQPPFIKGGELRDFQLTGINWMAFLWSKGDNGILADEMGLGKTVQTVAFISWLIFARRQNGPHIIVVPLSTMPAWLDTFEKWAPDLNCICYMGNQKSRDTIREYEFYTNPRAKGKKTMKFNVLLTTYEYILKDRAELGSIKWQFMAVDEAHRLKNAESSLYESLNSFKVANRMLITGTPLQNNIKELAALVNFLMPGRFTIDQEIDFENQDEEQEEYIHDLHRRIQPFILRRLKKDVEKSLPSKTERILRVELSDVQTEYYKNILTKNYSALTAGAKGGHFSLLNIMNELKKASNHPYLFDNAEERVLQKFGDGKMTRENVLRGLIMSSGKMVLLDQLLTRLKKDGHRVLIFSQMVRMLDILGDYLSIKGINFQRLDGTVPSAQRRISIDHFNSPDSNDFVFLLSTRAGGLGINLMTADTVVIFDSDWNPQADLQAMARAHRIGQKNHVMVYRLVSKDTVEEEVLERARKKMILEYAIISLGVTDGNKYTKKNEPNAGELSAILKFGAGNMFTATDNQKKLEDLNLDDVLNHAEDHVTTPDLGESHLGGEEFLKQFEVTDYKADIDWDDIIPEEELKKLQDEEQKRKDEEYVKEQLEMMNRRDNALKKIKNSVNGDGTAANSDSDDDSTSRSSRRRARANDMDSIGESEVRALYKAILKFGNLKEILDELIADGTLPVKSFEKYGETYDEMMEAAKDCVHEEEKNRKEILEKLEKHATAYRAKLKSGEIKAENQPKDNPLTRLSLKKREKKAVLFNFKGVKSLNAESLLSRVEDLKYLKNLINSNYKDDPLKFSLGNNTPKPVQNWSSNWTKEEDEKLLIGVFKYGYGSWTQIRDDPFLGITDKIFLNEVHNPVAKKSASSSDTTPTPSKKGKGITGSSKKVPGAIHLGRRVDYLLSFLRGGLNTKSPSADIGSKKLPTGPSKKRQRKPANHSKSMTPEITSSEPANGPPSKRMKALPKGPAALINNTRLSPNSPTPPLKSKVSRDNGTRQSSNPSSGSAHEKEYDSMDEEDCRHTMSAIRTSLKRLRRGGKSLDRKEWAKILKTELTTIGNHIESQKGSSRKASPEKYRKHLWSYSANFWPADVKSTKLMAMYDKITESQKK

Sequence of Sialic acid-binding Ig-like lectin 9 (Homo sapiens) (Q9Y336 whole entry): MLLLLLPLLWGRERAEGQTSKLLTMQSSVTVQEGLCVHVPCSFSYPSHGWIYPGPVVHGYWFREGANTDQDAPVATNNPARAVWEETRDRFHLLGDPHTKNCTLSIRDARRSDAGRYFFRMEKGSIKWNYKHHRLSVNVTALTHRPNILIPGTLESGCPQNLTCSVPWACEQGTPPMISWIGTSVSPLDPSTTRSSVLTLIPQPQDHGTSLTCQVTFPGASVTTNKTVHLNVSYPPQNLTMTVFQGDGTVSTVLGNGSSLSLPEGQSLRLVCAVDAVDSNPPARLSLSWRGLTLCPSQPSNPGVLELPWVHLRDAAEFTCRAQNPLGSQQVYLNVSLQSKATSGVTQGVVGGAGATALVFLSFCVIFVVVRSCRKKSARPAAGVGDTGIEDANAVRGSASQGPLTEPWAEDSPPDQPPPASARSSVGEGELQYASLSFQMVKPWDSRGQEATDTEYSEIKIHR
Sequence of Protein translocase subunit SecA (Escherichia coli (strain K12)) (P10408 whole entry): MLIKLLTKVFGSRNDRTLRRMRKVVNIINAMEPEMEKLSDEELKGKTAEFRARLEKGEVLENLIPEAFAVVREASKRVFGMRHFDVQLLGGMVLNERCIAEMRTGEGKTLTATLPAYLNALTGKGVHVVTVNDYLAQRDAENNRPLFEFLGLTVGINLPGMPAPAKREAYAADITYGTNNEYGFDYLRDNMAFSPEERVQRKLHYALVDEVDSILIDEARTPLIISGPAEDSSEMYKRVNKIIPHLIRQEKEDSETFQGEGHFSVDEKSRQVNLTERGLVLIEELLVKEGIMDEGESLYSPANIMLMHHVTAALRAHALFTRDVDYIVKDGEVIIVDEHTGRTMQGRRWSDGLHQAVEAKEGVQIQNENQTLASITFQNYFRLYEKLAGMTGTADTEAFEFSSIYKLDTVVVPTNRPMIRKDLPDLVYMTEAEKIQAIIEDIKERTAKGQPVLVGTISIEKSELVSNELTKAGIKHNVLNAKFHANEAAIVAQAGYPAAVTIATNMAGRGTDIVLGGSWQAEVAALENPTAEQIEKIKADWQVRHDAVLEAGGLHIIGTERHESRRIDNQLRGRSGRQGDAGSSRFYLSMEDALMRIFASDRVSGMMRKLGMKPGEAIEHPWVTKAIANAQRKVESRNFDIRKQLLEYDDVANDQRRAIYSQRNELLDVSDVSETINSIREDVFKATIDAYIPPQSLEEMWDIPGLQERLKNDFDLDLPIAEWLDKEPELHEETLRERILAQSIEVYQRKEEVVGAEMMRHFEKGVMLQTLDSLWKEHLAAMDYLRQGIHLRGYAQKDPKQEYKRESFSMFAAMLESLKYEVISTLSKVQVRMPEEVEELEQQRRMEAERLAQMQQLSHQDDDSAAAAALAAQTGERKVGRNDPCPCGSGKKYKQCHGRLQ

| Structure (SMILES) | Percent Effect [1] [%] | Percent Effect [2] [%] | Percent Effect [3] [%] | Percent Effect [4] [%] | Percent Effect (Trypanosoma cruzi) [%] | Percent Effect [5] [%] | Percent Effect [6] [%] | Percent Effect (Homo sapiens) [%] | Percent Effect [7] [%] | Percent Effect [8] [%] | Percent Effect [9] [%] |
| --- | --- | --- | --- | --- | --- | --- | --- | --- | --- | --- | --- |
| Cc1noc(C(C)N2CCN(CCC(=O)N3CCCCC3)CC2)n1 (configuration not stated) | -2.79 | 10.5 | -2.48 | 3.61 | 4.19 | -16.6 | 9.68 | 21.2 | 3.19 | 15.6 | -5.47 |
| CNc1cncc(C2CCCN(S(C)(=O)=O)C2)n1 (configuration not stated) | -1.57 | -1.35 | 13.3 | 2.54 | -6.92 | 3.48 | 17 | 23.6 | 1.07 | 6.49 | -15.8 |
| O=C(CCc1nccs1)N1CCN(c2ccc(Br)cn2)CC1 | -7.37 | 7.79 | 14.3 | -8.09 | -1.27 | -1.05 | -4.12 | 31.4 | 2.86 | 7.06 | -21.6 |
| Cc1nn(CC(C)C)c(N(C)C)c1CNCc1cccnc1N(C)C | -4.49 | 5.41 | -8.59 | 3.17 | -9.34 | -6.41 | 7.75 | 6.14 | 1.48 | 3.7 | -5.66 |
| CC(OCC(F)(F)F)C(=O)NCc1ccc(-n2cncn2)nc1 (configuration not stated) | -1.15 | 18.2 | 0.466 | -5.68 | 4.8 | -22.5 | 8.16 | 21.5 | 7.62 | 23.5 | -24 |
| Cc1nc2ccccc2nc1CN1CCCC1Cn1cncn1 (configuration not stated) | -0.371 | 20.8 | -4.59 | -7.28 | 3.23 | 1.9 | 19.5 | 13.1 | 16.2 | 21.2 | -23.2 |
| O=C(Cc1ccc(F)cc1)N1CCn2cc(Cn3cccn3)nc2C1 | -3.25 | 10.8 | 5.39 | -3.22 | -1.66 | 6.69 | 8.12 | -1.16 | 5.41 | 20.5 | 0.365 |
| O=C(c1cscn1)N1CCC[C@]2(C[C@H](OCC3CC3)CO2)C1 | -1.77 | -2.67 | 6.38 | 4.3 | 5.91 | 0.233 | 3.08 | 2.38 | 4.25 | 1.28 | 1.14 |
| COc1ccc(CN2CCCC(Cn3nc(C)nc3C)C2)cc1F (configuration not stated) | -2.67 | -3.8 | 7.97 | -1.91 | 5.64 | -1.94 | 0 | 5.94 | -2.08 | 2.53 | 4.68 |
| CC1c2ncc(Cn3cncn3)n2CCN1C(=O)C1CCOCC1 (configuration not stated) | -4.07 | 10.7 | -5.52 | 0.0625 | 4.83 | -56.5 | 5.13 | -14.3 | 3.12 | 7.5 | -6.18 |
| Cc1csc(CNC(=O)N(C)Cc2cnn(C)c2)n1 | -2.05 | 21.6 | -6.61 | 2.62 | 4.18 | -4.25 | 16.5 | 12.9 | 5.94 | 23.2 | -4.86 |
| Cc1nc(CN(C)C2CCN(Cc3ccc4c(c3)OCCO4)C2)no1 (configuration not stated) | -7.11 | 13 | -0.861 | -3.18 | 5.39 | 1.9 | 2.83 | -7.46 | 5.71 | 11.8 | -17.4 |
| Cc1ccc(NC2CCN(C(=O)c3cc[nH]n3)CC2)nn1 | -0.868 | 0 | 8.84 | 3.52 | -3.01 | 1.53 | 10.7 | -13.4 | -0.49 | -2.44 | 7.64 |
| CN(C)c1ccc(CNc2cncc(-n3cccn3)n2)cc1 | -3.75 | 5.2 | 0.00463 | 7.28 | 3.75 | -6.05 | 6.25 | 9.83 | 2.91 | 12.2 | 72 |
| c1ccc(-n2nnnc2CN2CCCC(Cn3cncn3)C2)cc1 (configuration not stated) | -1.71 | 6.33 | 5.51 | 4.14 | -5.03 | 0.645 | 9.61 | 4.63 | 3.12 | 10.1 | -17.9 |
| O=C(Cc1ccc2c(c1)CCO2)N1CCCCC1Cn1cccn1 (configuration not stated) | -5.85 | 10.5 | 0.878 | 4.66 | 2.24 | -5.92 | 7.19 | 7.18 | 5.32 | 7.79 | -7.71 |
| Cc1ccc(=O)n(CC2(O)CCN(Cc3ccsc3)CC2)n1 | 1.03 | 1.35 | 9.78 | -1.02 | -4.74 | 3.02 | 12.9 | 2.32 | 7.53 | 9.09 | -6.08 |
| CC(=O)Nc1nc(CN2CCCCC2Cn2cccn2)cs1 (configuration not stated) | -4.14 | 5.26 | 3.07 | -1.3 | -0.0974 | -1.18 | 10.8 | 20.7 | 9.57 | 15.6 | -6.41 |
| Cc1cccc(C(=O)NCc2ccc(S(N)(=O)=O)cc2)n1 | -5.17 | 20.8 | 1.31 | -0.564 | -0.187 | 2.85 | 4.39 | 8.2 | 9.71 | 24.4 | -6.84 |
| CCc1nc(C2CCCN2Cc2nccn2Cc2ccccc2)no1 (configuration not stated) | -0.608 | 0 | 1.64 | 13.2 | 2.25 | 0.21 | 9.13 | 10.5 | 2.86 | 2.35 | 4.26 |
| CCn1ccc(C(=O)NCCCN2CCOCC2)n1 | -1.56 | 5.2 | -2.13 | 4.7 | -0.492 | -2.76 | 22 | 4.11 | 7.53 | 13.6 | 0.597 |
| COc1c(CNC(c2nccn2C)C(C)C)c(C)nn1C (configuration not stated) | 1.37 | -5.26 | 0.924 | 13.8 | -2.07 | -2.68 | 2.84 | -7.86 | 6.37 | 0 | 4.67 |
